# Where “and” joins values, the source holds several entries; their conditions need not be identical. Equal entries are not always repeated. Results filed as inconclusive are left out. Where a call stands in place of a potency, no number is given. Calls of active or inactive are those of the source. Unless noted, calls follow the shape of the dose curve; as a rule, active = well fitted curve in the direction sought with a large enough effect; inconclusive = small, poorly fitted or top-dose-only effect, or another doubt; inactive = no such curve, though single readings can be large; an effect the other way counts as inactive or inconclusive.
# Tests used:
# [1] = Primary qHTS for inhibitors of La Crosse Virus (LACV) - induced cell death in SH-SY5Y cells (AID 1508616);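 also: top concentration of the series differs between compounds; higher means more rescue of cells from virus-induced death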
# Summary of the method: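 SH-SY5Y cells (6000/well) plated 24 h, then given compounds by pin transfer and LACV at 0.01 MOI for 6 days at 37C. Viability measured by ATPLite luminescence, normalized to infected DMSO and uninfected DMSO.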
# [2] = molecular target: Calcium and integrin-binding protein 1 (Homo sapiens) (UniProt Q99828); test: Validation qHTS for Identification of Calcium Integrin Binding protein 1 (CIB1) Competitor (AID 1508618)
# Summary of the method: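 Fluorescence polarization with 1 uM CIB1-GST and 100 nM FITC-alphaIIb peptide in HEPES pH 7.4, NaCl, 5 mM CaCl2, Tween20. Compounds at up to 114 uM final, preincubated with protein 15 min; read after 15 min more at RT.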
# [3] = Counterscreen qHTS for small molecule stabilizers of the endoplasmic reticulum resident proteome: GLuc-NoTag assay (AID 1508627);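 also: SH-SY5Y cells given compound then 100 nM thapsigargin to empty ER calcium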
# Summary of the method: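 Luminescence of Gaussia luciferase secreted into the medium (coelenterazine, 0.07x final, unlysed cells) was the read-out. Human SH-SY5Y neuroblastoma cells constitutively secreting untagged GLuc received compound for 19 h, then 100 nM thapsigargin for 4 h.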
# [4] = Confirmatory qHTS for small molecule stabilizers of the endoplasmic reticulum resident proteome: Secreted ER Calcium Modulated Protein (SERCaMP) assay (AID 1508628); also: nearly all actives have a fitted effect of over 40% in size; also: potency is read from the fitted curve at half-maximal effect
# Summary of the method: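 SH-SY5Y cells stably expressing GLuc-SERCaMP, treated 16 h with compound (primary 1.53, 7.67, 38.3 uM; confirmation 11 concentrations, up to 76.6 uM), then 100 nM thapsigargin for 4 h. Secreted Gaussia luciferase in medium read by coelenterazine luminescence.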
# Papain (Carica papaya) = Papain (Carica papaya) (UniProt P00784); test: Primary qHTS assay for inhibitors of the protease papain (AID 1645873);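 also: papain turnover of Z-FR-AMC read as the AMC fluorescence gain over 10 min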
# [5] = Primary qHTS for inhibitors of nuclear receptor binding SET domain protein 2 (NSD2) in an isogenic RCH-ACV NSD2 p.E1099K mutant (9B) (AID 1645876); also: nearly all actives have a fitted effect of over 70% in size; also: potency is read from the fitted curve at half-maximal effect
# [6] = Primary qHTS for small molecule stabilizers of the endoplasmic reticulum resident proteome: Secreted ER Calcium Modulated Protein (SERCaMP) assay (AID 1508630)
# Summary of the method: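 GLuc-SERCaMP-expressing SH-SY5Y cells, pretreated 16 h with compound, are challenged with thapsigargin to empty ER calcium stores; after 4 h, coelenterazine is added directly to the medium and luminescence is imaged.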
# [7] = Primary qHTS for Vero E6 cytotoxicity: counterscreen for inhibitors of SARS-S pseudo-typed particle cell entry (AID 1479150; calls by dose curve; also: potency is read from the fitted curve at half-maximal effect)
# [8] = Confirmatory qHTS for VERO E6 Cytotoxicity Assay: Counterscreen for SARS-CoV-2 CPE Assay (AID 1508605; calls by dose curve; also: nearly all actives have a fitted effect of over 60% in size)
# [9] = Confirmatory qHTS for activators (rescue) of SARS-CoV-2 Cytopathic Effect (CPE) (AID 1508606; calls by dose curve; also: nearly all actives have a fitted effect of over 70% in size)
# [10] = molecular target: Calcium and integrin-binding protein 1 (Homo sapiens) (UniProt Q99828); test: Primary qHTS for Identification of Calcium Integrin Binding Protein 1 (CIB1) Competitor (AID 1508620);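 also: GST tagged CIB1 binding a fluorescein labelled alphaIIb integrin peptide tracer; top concentration of the series differs between compounds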
# Summary of the method: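 CIB1-GST (1 uM final) and compound incubated 15 min at room temperature before adding FITC-alphaIIb peptide tracer (100 nM final). Competition for binding read by fluorescence polarization (ex 480, em 540) after another 15 min at room temperature.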
# [11] = Cytotoxicity counterscreen for inhibitors of SARS-CoV-2 cell entry (AID 1645845; calls by dose curve; also: nearly all actives have a fitted effect of over 50% in size); details: outcome: dose series up to 57.1 µM unless noted
# Summary of the method: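 48 h compound treatment (after 1 h preincubation), HEK293-ACE2 cells, 37 C/5% CO2; ATP luminescence endpoint; normalized to cell wells and media blanks.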
# [12] = Primary qHTS for inhibitors of MERS-S pseudo-typed particle cell entry (AID 1479149; calls by dose curve; also: nearly all actives have a fitted effect of over 60% in size); details: outcome: dose series up to 57.1 µM unless noted
# [13] = Primary qHTS to identify inhibitors of SARS-CoV-2 cell entry (AID 1645846; calls by dose curve; also: nearly all actives have a fitted effect of over 45% in size); details: activity change, negative = inhibition: at 57.1 µM (top of the series) unless noted
# Summary of the method: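 Inhibition of spike-mediated entry was scored in human ACE2-transfected Expi293F cells. Particles were MLV-pseudotyped with Wuhan-Hu-1 S carrying a 19-aa C-terminal deletion; signal was luciferase after two days, scaled between spike PP and fusion-protein-free PP.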
# [14] = Confirmatory qHTS to identify inhibitors of SARS-CoV-2 cell entry (AID 1645844; calls by dose curve; also: potency is read from the fitted curve at half-maximal effect; nearly all actives have a fitted effect of over 45% in size); details: SARS-CoV-2 pseudotyped particle cell entry, luciferase
# Summary of the method: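 Luminescence from a luciferase reporter, read 48 hr after pseudotyped-particle addition, gives entry signal, normalised to spike-bearing PP wells and bald PP lacking fusion protein wells. Cells are Expi293F stably expressing human ACE2, compound-pretreated 1 hr.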
# [15] = VSVG counterscreen qHTS to identify inhibitors of SARS-CoV-2 cell entry (AID 1645847; calls by dose curve; also: potency is read from the fitted curve at half-maximal effect; nearly all actives have a fitted effect of over 65% in size); details: VSV-G pseudotyped particle entry, luciferase
# Summary of the method: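 Luminescence from a luciferase reporter, normalised to bald particle and VSV-G pseudotyped particle wells, is the read-out. Cells are HEK293 expressing human ACE2, exposed to compound 1 h before a 48 h particle infection at 37 °C.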
# Chain of Calcium and integrin-binding protein 1 (Homo sapiens) (Q99828 whole entry, looked up): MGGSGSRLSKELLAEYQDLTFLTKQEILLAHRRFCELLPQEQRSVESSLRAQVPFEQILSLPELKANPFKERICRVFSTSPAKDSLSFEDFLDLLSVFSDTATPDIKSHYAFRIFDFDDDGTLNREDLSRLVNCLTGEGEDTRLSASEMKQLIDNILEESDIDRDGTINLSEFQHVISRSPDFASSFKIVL
# Chain of Papain (Carica papaya) (P00784 whole entry, looked up, the tested form may be a part): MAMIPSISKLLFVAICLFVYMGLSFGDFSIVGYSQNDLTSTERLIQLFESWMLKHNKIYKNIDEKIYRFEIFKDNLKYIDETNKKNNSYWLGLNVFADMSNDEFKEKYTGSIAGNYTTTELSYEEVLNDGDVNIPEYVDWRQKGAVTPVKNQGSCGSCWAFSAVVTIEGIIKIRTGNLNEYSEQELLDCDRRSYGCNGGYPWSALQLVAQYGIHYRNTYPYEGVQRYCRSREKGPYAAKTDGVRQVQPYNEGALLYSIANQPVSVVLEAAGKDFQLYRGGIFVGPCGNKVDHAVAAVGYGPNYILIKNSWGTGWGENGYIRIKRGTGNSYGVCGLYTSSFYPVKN
structure (smiles),measurement,setting,value
N#C/C(=C/c1ccc(O)c(O)c1)C(N)=S,Potency,[1],inactive
same,Potency,[2],inactive
same,outcome,[3],inactive
same,Potency,[4],10 µM (active)
same,Potency,Papain (Carica papaya),inactive
same,Potency,[5],8.2 µM (active)
CC(=O)OCC1=C(C(=O)O)N2C(=O)[C@@H](NC(=O)CCC[C@@H](N)C(=O)O)[C@H]2SC1,Potency,[1],inactive
same,Potency,[2],inactive
same,outcome,[6],inactive
N[C@@H](Cn1ccc(=O)[nH]c1=O)C(=O)O,Potency,[1],inactive
NCC(O)c1cc(O)c(O)cc1F (stereo unspecified),Potency,[1],inactive
same,Potency,[2],inactive
same,Potency,[4],inactive
same,Potency,Papain (Carica papaya),inactive
CC[C@H]1CN2CC[C@H]1C[C@@H]2[C@@H](O)c1ccnc2ccc(OC)cc12,Potency,[7],inactive
same,outcome,[8],inactive
same,outcome,[9],inactive
same,Potency,[10],inactive
same,outcome,[11],inactive
same,Potency,[5],inactive
CCCN1CC[C@@H]2c3cc(O)ccc3CC[C@@H]21,Potency,[1],inactive
same,Potency,[2],inactive
same,outcome,[6],inactive
same,Potency,Papain (Carica papaya),inactive
O=C/C=C/c1ccccc1,outcome,[12],inactive
same,Potency,[7],inactive
same,outcome,[11],inactive
same,"activity change, negative = inhibition",[13],-22.2%
C[C@]12CC[C@H]3[C@@H](CCC4=C(O)C(=O)CC[C@@H]43)[C@@H]1CC[C@@H]2OC(=O)CCC1CCCC1,outcome,[12],inactive
same,Potency,[7],inactive
same,outcome,[11],inactive
same,"activity change, negative = inhibition",[13],-9.8%
C[C@H](Cc1ccc2c(c1)OC(C(=O)O)(C(=O)O)O2)NC[C@H](O)c1cccc(Cl)c1,Potency,[1],inactive
same,Potency,[2],inactive
same,outcome,[6],inactive
same,Potency,Papain (Carica papaya),inactive
CC(C)CCC(=O)O[C@H]1CC[C@H]2[C@@H]3CCC4=CC(=O)CC[C@]4(C)[C@H]3CC[C@]12C,outcome,[12],inactive
same,Potency,[7],inactive
same,outcome,[11],inactive
same,"activity change, negative = inhibition",[13],-25.5%
COc1ccc2[nH]c3c(c2c1)CCNC3,Potency,[1],inactive
same,Potency,[2],inactive
same,outcome,[6],inactive
CCCCCCC(=O)O[C@H]1CC[C@H]2[C@@H]3CC[C@H]4CC(=O)C=C(C)[C@]4(C)[C@H]3CC[C@]12C,outcome,[12],inactive
same,Potency,[7],inactive
same,outcome,[11],inactive
same,"activity change, negative = inhibition",[13],-7.93%
C[C@]12Cc3cn4c(nc3C=C1CCC1C2CC[C@@]2(C)[C@H]1CC[C@@]2(O)C#N)nc1ccccc14 (stereo partly specified),Potency,[1],inactive
same,Potency,[2],inactive
same,outcome,[6],inactive
O=[N+]([O-])c1cc(O)c(O)c([N+](=O)[O-])c1,Potency,[1],inactive
same,Potency,[2],inactive
same,outcome,[6],inactive
O=C1C2CC=CCC2C(=O)N1SC(Cl)(Cl)Cl (stereo unspecified),Potency,[7],20 µM (active)
same,Potency,[14],15.2 µM (active)
same,Potency,[15],15.2 µM (active)
CCCCCCC(C)(C)c1ccc([C@@H]2C[C@H](O)CC[C@H]2CCCO)c(O)c1,Potency,[1],inactive
c1ccc2c(N3CCNCC3)cccc2c1,Potency,[1],inactive
same,Potency,[2],inactive
same,outcome,[3],inactive
C/C(=C\c1csc(C)n1)[C@@H]1C[C@@H]2O[C@]2(C)CCC[C@H](C)[C@H](O)[C@@H](C)C(=O)C(C)(C)[C@@H](O)CC(=O)O1,outcome,[12],inactive
same,Potency,[7],inactive
same,outcome,[11],inactive
same,"activity change, negative = inhibition",[13],-75.8% and -81.1%
same,Potency,[15],0.0341 µM (active)
same,Potency,[5],0.0066 µM (active)
